FLuc counter – firefly luciferase modulation, counter-screen for miR-21 project. Potency, µM (titrated, usually from 57.5 µM), hits mostly inhibitors. purified FLuc, Km substrates, luminescence inhibition. 360,000 compounds, 6.9% hits; further: nearly all actives have a fitted effect of over 55% in size
Target sequence (P08659 whole entry, looked up): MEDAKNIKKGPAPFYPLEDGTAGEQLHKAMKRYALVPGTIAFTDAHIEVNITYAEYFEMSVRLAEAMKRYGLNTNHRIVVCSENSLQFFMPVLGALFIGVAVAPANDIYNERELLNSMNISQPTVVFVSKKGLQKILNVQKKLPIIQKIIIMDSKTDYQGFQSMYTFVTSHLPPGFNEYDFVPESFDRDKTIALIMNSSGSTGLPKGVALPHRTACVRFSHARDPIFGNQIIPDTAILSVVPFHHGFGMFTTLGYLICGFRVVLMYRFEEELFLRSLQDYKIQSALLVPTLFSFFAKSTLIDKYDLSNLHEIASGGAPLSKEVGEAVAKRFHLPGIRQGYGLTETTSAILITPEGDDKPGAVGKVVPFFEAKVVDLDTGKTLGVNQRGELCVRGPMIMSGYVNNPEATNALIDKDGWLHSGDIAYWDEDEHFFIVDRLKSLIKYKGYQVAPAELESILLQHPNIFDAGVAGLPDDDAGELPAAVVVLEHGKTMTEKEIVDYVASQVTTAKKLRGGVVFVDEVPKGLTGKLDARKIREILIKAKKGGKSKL
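Purified P. pyralis luciferase, 10 nM final, with Km-level 10 uM D-luciferin and 10 uM ATP in 50 mM Tris acetate pH 7.5, 10 mM Mg acetate, 0.01% Tween-20, 0.05% BSA; 6-point qHTS titration about 60 µM downward; luminescence read.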
ELG1 genotoxic – genotoxicity induction in ELG1-luciferase HEK293T cells | HEK293T ELG1-luciferase reporter, luminescence, 16 h | Potency, µM (series often up to 46 µM), hits mostly activators | 330,000 compounds, 1.3% hits; further: nearly all actives have a fitted effect of over 60% in size
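Genotoxicity was scored as increased ELG1-luciferase reporter signal, measured by ONE-Glo luminescence (30 min, room temperature). Compound or vehicle exposure of the HEK293T reporter cells lasted 16 hr at 37°C.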
Rab9 prom act – activates the Rab9 promoter | Huh7 Rab9 promoter-luciferase reporter, luminescence, 24 h | Potency, µM (titrated, usually from 9.22 µM), actives largely listed as activators | 320,000 compounds, 2.8% hits | AID 485297; further: nearly all actives have a fitted effect of over 60% in size
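Cell-based reporter: Huh7 stable for Rab9 promoter-driven luciferase, plated in reduced-serum medium with 10% FBS at 1500 cells/well, compound-treated 24 h at 37 °C, luminescence read after 10 min reagent.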
NPC1 promoter act – activators of NPC1 promoter | Huh7 NPC1 promoter luciferase reporter, 24 h | 320,000 compounds, 2.4% hits | Potency, µM (series often up to 9.22 µM), hits mostly activators; further: nearly all actives have a fitted effect of over 60% in size
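Readout is luciferase luminescence, reflecting NPC1 promoter activation in stably transfected Huh7 cells after 24 h compound exposure at 37 °C in reduced-serum medium with 10% FBS.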
Luc counter – counter-screen: inhibitors of Kinase-Glo firefly luciferase | Potency, µM (titrated, usually from 38.3 µM), actives largely listed as inhibitors | Kinase-Glo luciferase, ATP luminescence, 8 min | Q27757 | 200,000 compounds, 0.28% hits; further: nearly all actives have a fitted effect of over 60% in size
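Light output from Kinase-Glo luciferase with luciferin and 10 uM ATP in 50 mM imidazole pH 7.2, KCl, MgCl2, Tween 20, BSA; compound pin-delivered, 8-min ambient incubation, then luminescence read.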
SMN2 splice enh – SMN2 splice variant enhancement | HEK293 SMN2-luciferase splicing reporter, luminescence, 30-36 h | Potency, µM (top dose mostly 46.1 µM), usual class: activators | 210,000 compounds, 2.8% hits; further: nearly all actives have a fitted effect of over 55% in size
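HEK293 cells carry an SMN2 minigene-luciferase reporter in which exon 7 inclusion puts luciferase in frame. Cells were seeded at 2000 cells/well, attached for 10-12 hours, then exposed to compounds for 30-36 hours at 37C before ONE-Glo luminescence.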
Numbers stand for hits; 0 = inactive; ? = inconclusive; - = no result given; [ ] = dose if it differs, or a comment. Only some compounds are listed: those with a hit (about 7.3% of all), similar ones and a draw of the others. The call rests on the fitted dose curve; in most records, active means well fitted curve in the direction sought with a large enough effect; inconclusive means small, poorly fitted or top-dose-only effect, or another doubt; inactive means no such curve, though single readings can be large; an effect the other way counts as inactive or inconclusive.

SMILES	FLuc counter	ELG1 genotoxic	Rab9 prom act	NPC1 promoter act	Luc counter	SMN2 splice enh
FC(F)Oc1ccc(/C=N/c2c(-c3ccc(OC(F)F)cc3)nc3n2CCS3)cc1	9.53µM	0	0	0	0	?
CN(c1ccc(OCC(=O)OCC(=O)c2c(N)n(C)c(=O)n(C)c2=O)cc1)S(=O)(=O)c1ccc2ccccc2c1	0	0	0	0	0	0
O=C(NCCCN1CCOCC1)c1cccc(S(=O)(=O)NCc2ccccc2)c1	0	0	0	0	-	-
CC(=Nc1cccc(O)c1)c1sc2ccccc2c1O	1.7µM	1.6µM	?	0	0	18µM
CC(=O)NC12CC3CC(C1)CC(C(=O)N1CCN(S(=O)(=O)c4ccc(Cl)s4)CC1)(C3)C2	0	0	0	0	-	-
Brc1cccc(-c2nc(-c3ccncc3)no2)c1	7.57µM	?	5.01µM	3.16µM	0	0
COc1ccc(-c2cn3ccc4ccccc4c3n2)cc1	0.95µM	1.2µM	?	?	0	3.2µM
Cc1cc(C)n2nc(N)c(N=Nc3ccccc3)c2n1	15µM	0	0	0	-	-
O=C(CSc1nnnn1-c1ccccc1)N1CCNC1=O	0	0	0	0	-	-
O=C(NCC1CCCCC1)c1cccc(S(=O)(=O)NCc2cccnc2)c1	0	0	0	0	0	0
CCCCCCc1c(C)c2c(cc(C)c3c(C)coc32)oc1=O	0	-	-	-	-	0
COc1cc(/C=N/NC(=O)c2cc(C34CC5CC(CC(C5)C3)C4)[nH]n2)ccc1O	13µM	?	0	0	0	0
Cc1nn(C)c(=O)n1-c1ccc(OCc2ccccc2)cc1	?	0	?	?	0	11.2µM
Cc1ccc(OCc2ccoc2C(=O)O)cc1C	19µM	0	0	0	0	0
Cc1ccc(SCc2nc(-c3ccccc3)no2)cc1	0[2.3 µM]	0	0	0	0	0
CC(C)c1ccc2nc(N)sc2c1	6.75µM	0	2µM	1.58µM	0	12.6µM
Cc1cc(N)n(-c2ccc3ccccc3c2)n1	17µM	?	?	0	0	?
COc1ccc(/C=C2\SC(=S)N(CCCC(=O)N3CCN(C)CC3)C2=O)cc1	15µM	0	0	0	-	-
NS(=O)(=O)c1ccc(NC(=O)COC(=O)COc2cccc(C(F)(F)F)c2)cc1	13.5µM	0	0	0	-	-
CCOc1ccc(CC(=NCCO)C2=C(O)CC(C)(C)CC2=O)cc1OCC	0	0	0	0	0	0
CCCCCCn1c(=O)c(-c2nc3ccccc3c(=O)[nH]2)c(O)c2ccccc21	0	0	0	0	0	0
CCCCOc1ccc(-c2nnc(N)s2)cc1	7.6µM	?	?	0	0	0
C=CCn1c(/N=C/c2ccc(N(C)C)cc2)nc2ccccc21	0.13µM	0	0	0	-	-
CCS(=O)(=O)N1CCCC(c2nc(-c3cccc(OC)c3)no2)C1 (stereo not drawn)	?	14.6µM	?	0	0	?
N#Cc1cnn2c(N)c(-c3ccc(Cl)cc3)cnc12	0	0	0	0	0	0
SMILES	FLuc counter	ELG1 genotoxic	Rab9 prom act	NPC1 promoter act	Luc counter	SMN2 splice enh
O=C(N=c1nc2ccccn2s1)c1ccccc1	0.19µM	0.13µM	?	0.89µM	2.5µM	1.8µM
O=C(c1ccc(Cl)cc1Cl)c1ncc(C(F)(F)F)cc1Cl	0	0	0	0	0	0
CCOc1ccc(NC(=S)N2CCN(c3ccc(N4CCOCC4)nn3)CC2)cc1	0	0	0	0	0	0
O=C(COc1ccc(Br)cc1Cl)NC(=S)N1CCc2ccccc21	?	0	0	0	0	?
CC(=O)Nc1ccc(C(=O)OCc2ccc(Br)cc2)cc1	0	0	0	0	0	0
C=CCN1C(=O)C(CC(=O)O)S/C1=N/N=C/c1ccc(N(CC)CC)cc1 (stereo not drawn)	21.3µM	0	0	0	-	-
N/C(=N\OC(=O)c1ccc(Cl)cc1)c1[nH]ncc1Br	0.13µM	?	3.2µM	?	-	-
COc1cc(C(=O)N/N=C/c2ccsc2C)cc(OC)c1OC	0	0	0	0	0	0
O=C(O)/C=C/C(=O)NNC(=O)c1ccc(Cl)cc1Cl	0	0	0	0	0	-
Cc1ccccc1NC(=O)CN1C(=O)COc2ccc(S(=O)(=O)N3CCCC3)cc21	0	0	0	0	-	-
COCC(=O)NC1CC(C)(C)Cc2c1cnn2-c1ccc(F)cc1 (stereo not drawn)	0	0	0	0	-	-
Cc1nn2c(-c3ccccc3)ccnc2c1-c1ccccc1	5.4µM	?	?	?	0	0
CCCN(Cc1cccs1)C(=O)Nc1cc(C)cc(C)c1	0	-	-	-	-	-
CCOC(=O)c1ccc2[nH]c3c(c2c1)CCCC3	10.7µM	23.1µM	?	2.82µM	-	-
COc1ccc(/C=N/N=C2/NC(=O)C(CC(=O)O)S2)cc1OCc1ccccc1Cl (stereo not drawn)	0	0	0	0	0	0
Nc1nn2cc(-c3ccccc3)nc2c2ccccc12	1.9µM	5.2µM	3.2µM	?	?	4.5µM
Cc1ccc2oc(=O)c(/C=C(\O)CC(C)C)nc2c1	0	0	0	0	0	?
COc1cc(-c2nnc(SCC(=O)Oc3ccc(C)cc3C)o2)cc(OC)c1OC	0	-	-	-	-	-
COc1ccc2nc(N3C(=O)CC(C(C)c4ccccc4)C3=O)sc2c1 (stereo not drawn)	21µM	0	0	0	-	-
NNC(=O)c1cc2cc(Oc3ccccc3)ccc2[nH]1	0	0	0	0	-	-
Oc1ccc(-c2cn3cc(C(F)(F)F)ccc3n2)cc1	0.67µM	2.1µM	0.5µM	0.79µM	0	0.89µM
Cc1cc(C)n(C(=O)Cn2nc([N+](=O)[O-])c(Br)c2C)n1	0	0	0	0	0	0
COc1cc(/C=N/O)ccc1OCc1ccccc1Cl	6.7µM	16µM	1.6µM	3.2µM	0	11µM
CCOC(=O)C(Cc1ccc(O)cc1)NC(=O)CCc1c[nH]c2ccccc12 (stereo not drawn)	0	0	0	0	-	-
O=C(NOCc1ccccc1)c1ccc([N+](=O)[O-])cc1	3.8µM	?	1.3µM	?	-	-
SMILES	FLuc counter	ELG1 genotoxic	Rab9 prom act	NPC1 promoter act	Luc counter	SMN2 splice enh
N/C(=N\OC(=O)CCCc1ccccc1)c1ccccc1Cl	6.7µM	?	0	0	-	-
CCN(CC)S(=O)(=O)c1ccc(-c2cn3cc(Cl)ccc3n2)cc1	?	0	0	0	-	-
CC(=O)c1cccc(NC(=S)NC(=O)c2ccc(Br)cc2)c1	0	?	?	?	0	?
Cc1[nH]nc2c1C(c1cc(Br)cs1)C(C#N)=C(N)O2 (stereo not drawn)	0	0	0	0	0	0
CCN(CC(=O)NCc1ccc(F)cc1)Cc1nc2cc(Cl)ccc2c(=O)[nH]1	0	0	0	0	0	0
C(/C=C/c1ccco1)=N/N1CCN(c2ccccc2)CC1	8.49µM	?	3.55µM	1.58µM	0	?
CCOc1ccc(C(=O)Nc2ccc(NC(=O)c3ccco3)c(Cl)c2)cc1Br	0	0	0	0	0	0
O=C(OCc1ccc(Cl)c(Cl)c1)c1cccnc1Cl	?	0	0	0	-	-

Screens (PubChem BioAssay)
